# Experimental data reported in PubChem BioAssay AID588676 (Johns Hopkins Ion Channel Center, 2011).
# The campaign covered roughly 310,000 compounds. About 3,900 (1.3%) were called active. The sample holds actives, similar compounds and a random draw of the others, so the mix is not that of the screen.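 How the source made its calls: active means calcium-response B-score plate-corrected more than 3 library SD below zero, starting fluorescence within 5 deviations, no agonist response on first addition; inactive means the rest.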
# Molecular target: Mas-related G-protein coupled receptor member X1 (Homo sapiens) (UniProt Q96LB2)
# Sequence (Q96LB2 whole entry, looked up): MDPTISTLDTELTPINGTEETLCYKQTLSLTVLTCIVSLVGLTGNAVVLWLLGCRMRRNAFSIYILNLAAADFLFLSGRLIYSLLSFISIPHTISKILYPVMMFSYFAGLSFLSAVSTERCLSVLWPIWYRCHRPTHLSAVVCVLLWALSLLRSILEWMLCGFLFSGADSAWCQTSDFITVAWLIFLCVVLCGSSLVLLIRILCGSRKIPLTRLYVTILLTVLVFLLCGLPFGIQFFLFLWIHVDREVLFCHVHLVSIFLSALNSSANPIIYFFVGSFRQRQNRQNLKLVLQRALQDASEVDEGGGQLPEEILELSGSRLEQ
# Assay: blockade of BAM8-22-evoked MrgX1 calcium response – HEK293 cells, Fluo-4 calcium flux, primary screen (AID 588676);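 on B-score: peak minus trough fluorescence over baseline after final BAM8-22 challenge near maximal dose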
# Conditions: Fluo-4, BAM8-22 antagonism, at 10 µM; stronger effect = lower value
row,Structure (SMILES),B-score
1,O=c1c2c(nc3cc(-c4cccc(Cl)c4)[nH]n13)CCCC2,inactive
2,COCCOC(=O)c1c(C)oc2cc(Br)c(OCC(N)=O)cc12,inactive
3,O=C(COc1nsnc1N1CCOCC1)Nc1ccccc1Cl,inactive
4,CCOc1cc(/C=N/NC(=O)c2cc(-c3ccccc3)nc3ccccc23)ccc1O,inactive
5,Cc1ccc(-c2cn(S(=O)(=O)c3cccc([N+](=O)[O-])c3)nc2N)cc1,inactive
6,Cc1ccccc1NC(=O)C(C)c1ccc(-c2ccccc2)c(F)c1 (stereo not given),inactive
7,Cc1cc([N+](=O)[O-])ccc1NCc1cccc([N+](=O)[O-])c1,inactive
8,CC(=O)c1cccc(NC(=S)N2CCCC2)c1,inactive
9,CCC(C(=O)NC1CCCCC1)N(C(=O)c1snc(C(N)=O)c1N)c1ccc(OC)cc1OC (stereo not given),inactive
10,CN(C)CCNC(=O)Cc1ccc([N+](=O)[O-])cc1,-6.37 (active)
11,CCc1nnc(NC(=O)CCC(=O)N2CCN(c3cc(C)ccc3C)CC2)s1,inactive
12,COc1ccc(C)cc1Nc1nc(C)nc2c1oc1ccccc12,inactive
13,Cc1no[n+]([O-])c1COc1ccccc1/C=C1\NC(=S)NC1=O,inactive
14,O=C(CSc1nncn1-c1cccnc1)N1CCOCC1,-5.04 (active)
15,COc1cc(NC(=O)CN2C(=O)NC(C)(c3ccc(OC(F)F)cc3)C2=O)cc(OC)c1OC (stereo not given),inactive
16,COc1ccc(Cl)cc1NC(=O)CNc1ccccc1F,inactive
17,CC1(C)Cc2cccc(OCC(=O)Nc3nccs3)c2O1,inactive
18,COc1ccc(Cl)cc1NS(=O)(=O)c1cccc(C(=O)NC2CCC(O)CC2)c1 (stereo not given),inactive
19,Cc1ccc(S(=O)(=O)NCCSc2ccccc2)cc1[N+](=O)[O-],inactive
20,Cc1cc(C)nc(N2CCC(C(=O)Nc3ccc4c(c3)OCCO4)CC2)n1,inactive
21,CNC(=O)c1[nH]cnc1C(=O)N[C@@H](CC(C)C)C(=O)OC(C)(C)C,inactive
22,COc1cc(CCC(=O)Nc2ccncc2Cl)cc(OC)c1OC,-6.22 (active)
23,CC(C)(C)n1nc2c(c1NC(=O)c1ccc(S(=O)(=O)N3CCCC3)cc1)CS(=O)C2 (stereo not given),-5.73 (active)
24,Cc1ccc(S(=O)(=O)Nc2nc3ccccc3nc2N2CCc3ccccc3C2)cc1,inactive
25,O=C(CN1CCSCC1)N/N=C/c1ccc(Cl)cc1,inactive
26,O=C(CSCc1ccc([N+](=O)[O-])cc1)NCCSCc1ccccc1,inactive
27,O=[N+]([O-])c1ccc(NCCCN2CCOCC2)c(Cl)c1,inactive
28,Nc1cccc(S(=O)(=O)Nc2ccc(SC(F)F)cc2)c1,inactive
29,CC1=NN(c2ccccc2)C(=O)C1C(=O)c1ccc([N+](=O)[O-])cc1 (stereo not given),-4.73 (active)
30,CC1=C/C(=N\OS(=O)(=O)c2ccccc2)C=CC1=O,-5.63 (active)
